Among the data in PubChem BioAssay (EPA / NIEHS) are outcome and AC50 values, retold here.

Calls of active or inactive are those of the source. The calls were made as follows: active = hit-call score of the fitted dose curve at least 0.9, where 1 is the maximum; inactive = score below 0.9.

The target in test [1] is CCAAT/enhancer-binding protein beta (Homo sapiens) (UniProt P17676). Description: ATG_C_EBP_CIS: Attagene CIS-FACTORIAL HepG2 Assay for human CCAAT/Enhancer Binding Protein (C/EBP) beta (AID 2282927). The note with it: HepG2 Attagene cis-factorial transcription factor reporter; actives raise or lower the signal. Summed up: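 HepG2 transiently transfected with multiplexed reporter units under cis-regulatory promoters reporting endogenous C/EBPb activity. After 24 h exposure, reporter mRNA assayed by RT-PCR, fluorescent labelling, HpaI digestion and capillary electrophoresis; bidirectional fitting versus DMSO.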

Test [2] is described as follows: ATG_DR4_LXR_CIS: Attagene CIS-FACTORIAL HepG2 Assay for human Liver X Receptor (LXR), DR4 submotif (AID 2282929). Conditions: HepG2 Attagene DR4 cis-reporter, mRNA transcription; actives raise or lower the signal. Summed up: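 Total RNA from 24 h-treated, MRTU-transfected HepG2 cells underwent reverse transcription, PCR, fluorescent primer extension and restriction digestion before capillary electrophoresis. Both increases and decreases in reporter signal were fitted against DMSO.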

Test [3] can be described thus: ATG_AP_2_CIS: Attagene CIS-FACTORIAL HepG2 Assay for human Activator Protein 2 (AP-2) (AID 2282932). Conditions: HepG2 AP-2 cis-reporter, Attagene transcription factor profiling; actives raise or lower the signal. Put shortly: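 Liver-derived HepG2 line, cis-reporter system measuring endogenous factors; 24 h dosing; reporter mRNA detected by fluorescent RT-PCR and capillary electrophoresis.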

Test [4] concerns the target Transcription factor E2F1 (Homo sapiens) (UniProt Q01094). In words: ATG_E2F_CIS: Attagene CIS-FACTORIAL HepG2 Assay for human E2F Transcription Factor 1 (AID 2282935). The note with it: HepG2 Attagene cis-reporter, E2F reporter RNA transcripts; actives raise or lower the signal. Summed up: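 Liver-derived HepG2 cells expressing transfected promoter-driven reporter units received test chemical for 24 hours. Signal gains or losses were fitted bidirectionally against DMSO.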

Test [5] can be described thus: ATG_E_Box_CIS: Attagene CIS-FACTORIAL HepG2 Assay for human Enhancer Box (E-box) (AID 2282936). Conditions: HepG2 E-box cis-reporter transcription, actives raise or lower the signal. Put shortly:
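In this cell-based setup, HepG2 cells bearing transfected promoter-driven reporter units were exposed to chemicals for 24 h; reporter transcripts were amplified, 6-FAM-labelled, cut with HpaI and sized by capillary electrophoresis.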

Test [6] in a line: ATG_M_19_CIS: Attagene CIS-FACTORIAL HepG2 Assay for M19 Transcription Factor (Internal Marker) (AID 2282939). Conditions: HepG2 Attagene CIS-FACTORIAL M19 internal marker reporter; actives raise or lower the signal. Summed up:
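Chemical-treated HepG2 (24 h) with MRTU constructs; reporter transcripts detected by fluorescent RT-PCR fragment analysis on capillary electrophoresis. Internal background marker, DMSO as baseline.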

Test [7] can be described thus: ATG_GLI_CIS: Attagene CIS-FACTORIAL HepG2 Assay for human Zinc Finger Protein GLI1 (AID 2282945). Conditions: HepG2, Attagene cis-factorial reporter mRNA, GLI element; actives raise or lower the signal. Summed up: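 Transiently transfected HepG2 cells report endogenous transcription factor activity via cis-element-driven reporter units. After 24 h compound exposure, reporter mRNA was measured by RT-PCR with capillary electrophoresis; bidirectional fitting against DMSO baseline.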

Test [8] can be described thus: ATG_ISRE_CIS: Attagene CIS-FACTORIAL HepG2 Assay for human Interferon Regulatory Factor 1 (IRF1) binding to an Interferon-Stimulated Response Element (ISRE) (AID 2282948). Conditions: HepG2 ISRE cis-reporter (Attagene), mRNA transcription readout; actives raise or lower the signal. Summed up: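 Endogenous transcription factor activity read as reporter transcript abundance via RT-PCR and capillary electrophoresis. HepG2 cells transiently transfected, 24 h chemical exposure. Gain or loss fitted against DMSO baseline.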

A short description of test [9]: ATG_M_32_CIS: Attagene CIS-FACTORIAL HepG2 Assay for M32 Transcription Factor (Internal Marker) (AID 2282949).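 Also: background control marker of the multiplexed CIS panel rather than a real target.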 The note with it: HepG2 Attagene cis-factorial M32 reporter, mRNA; actives raise or lower the signal. Summed up:
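HepG2 transfectants (cis-regulated reporter transcription units) dosed 24 h. Reporter mRNA by RT-PCR plus CE, analysed as gain or loss relative to DMSO.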

A short description of test [10]: ATG_PXRE_CIS: Attagene CIS-FACTORIAL HepG2 Assay for human Pregnane X Receptor Element (PXRE) (AID 2282957). The note with it: HepG2 Attagene CIS-FACTORIAL PXRE reporter, mRNA; actives raise or lower the signal. Summed up: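 Bidirectional activity, baselined to DMSO, derived from reporter mRNA fluorescence (RT-PCR plus capillary electrophoresis) in HepG2 cells bearing cis-promoter reporter units, 24 h exposure.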

The nature of test [11]: ATG_Sox_CIS: Attagene CIS-FACTORIAL HepG2 Assay for human SRY-box transcription factor (SOX) (AID 2282960). The note with it: HepG2 Attagene cis-factorial SOX reporter, mRNA; actives raise or lower the signal. Put shortly:
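HepG2, cis reporter units, 24 h exposure. Reporter mRNA: RT-PCR → FAM labelling → HpaI → CE fluorescence. Bidirectional fit vs DMSO.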

Test [12] addresses Transcription factor Sp1 (Homo sapiens) (UniProt P08047). In words: ATG_Sp1_CIS: Attagene CIS-FACTORIAL HepG2 Assay for human Specificity Protein 1 (Sp1) (AID 2282961). Conditions: HepG2 Sp1 cis-reporter transcription, actives raise or lower the signal. Summed up: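 Liver-derived HepG2 cells, cis-element reporter library, 24 h treatment; RNA isolated, cDNA amplified with reporter-specific primers, FAM-labeled fragments sized on capillary analyzer. DMSO baseline, bidirectional curve fit.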

Test [13] has as its target Signal transducer and activator of transcription 3 (Homo sapiens) (UniProt P40763). Description: ATG_STAT3_CIS: Attagene CIS-FACTORIAL HepG2 Assay for human Signal Transducer and Activator of Transcription 3 (STAT3) (AID 2282963). Conditions: HepG2, Attagene cis-factorial STAT3 reporter transcription; actives raise or lower the signal. Put shortly:
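Fluorescence intensity of 6-FAM-labelled reporter fragments, separated by capillary electrophoresis after RT-PCR, gave the signal. Cells were HepG2 transfected with cis-element reporter units and treated 24 h; fitting was bidirectional relative to DMSO.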

Test [14] is described as follows: ATG_TA_CIS: Attagene CIS-FACTORIAL HepG2 Assay for human TA Basal Promoter (AID 2282964). Conditions: HepG2 Attagene CIS-factorial TA basal promoter reporter; actives raise or lower the signal. Summed up: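 Background internal-marker endpoint from a 52-component HepG2 cis-reporter panel. Cells treated 24 h; reporter transcripts quantified via RT-PCR and CE fluorescence against DMSO baseline.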

The nature of test [15]: ATG_TCF_b_cat_CIS: Attagene CIS-FACTORIAL HepG2 Assay for human T-Cell-Factor with beta-catenin (TCF/b-cat) (AID 2282965). The note with it: HepG2 TCF/beta-catenin cis-reporter transcription, actives raise or lower the signal. Summed up: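 HepG2 cells transiently transfected with cis-promoter-driven multiplexed reporter units; reporter mRNA measured 24 h after dosing by RT-PCR, FAM labelling, HpaI digestion and capillary electrophoresis. Bidirectional fitting relative to DMSO baseline.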

A short description of test [16]: ATG_TAL_CIS: Attagene CIS-FACTORIAL HepG2 Assay for human TAL Basal Promoter (AID 2282966).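 Also: background control endpoint measuring basal TAL promoter reporter mRNA not a specific factor.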 The note with it: HepG2 Attagene cis-factorial TAL promoter reporter; actives raise or lower the signal. Put shortly: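 Human hepatoma HepG2 cells, transfected with promoter-regulated reporter units, were treated 24 h. Reporter transcript levels, measured through RT-PCR and capillary electrophoresis, were fitted for gain or loss relative to DMSO.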

The target of test [17] is X-box-binding protein 1 (Homo sapiens) (UniProt P17861). In words: ATG_Xbp1_CIS: Attagene CIS-FACTORIAL HepG2 Assay for human X-box Binding Protein 1 (XBP1) (AID 2282972). Conditions: HepG2 XBP1 cis-element reporter, Attagene multiplex; actives raise or lower the signal. Summed up:
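Reporter transcripts were quantified by RT-PCR with fluorescent primer extension and capillary electrophoresis after 24 h chemical exposure. Cells: transiently transfected HepG2 carrying cis-regulated reporter constructs; data fitted bidirectionally relative to DMSO.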

For test [18], the target named is Transcriptional activator Myb (Homo sapiens) (UniProt P10242). In words: ATG_Myb_CIS: Attagene CIS-FACTORIAL HepG2 Assay for human Myeloblastosis (Myb) Proto-Oncogene Transcription Factor (AID 2282986). Conditions: HepG2 Attagene CIS-FACTORIAL Myb reporter transcription; actives raise or lower the signal. Summed up:
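After 24 h of compound dosing, total RNA from transfected HepG2 cells is reverse-transcribed and the reporter sequences amplified, labeled and separated by capillary electrophoresis. Values come from bidirectional fitting against DMSO.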

For test [19], the target named is Myc proto-oncogene protein (Homo sapiens) (UniProt P01106). Description: ATG_Myc_CIS: Attagene CIS-FACTORIAL HepG2 Assay for human Myelocytomatosis (Myc) Proto-Oncogene Transcription Factor (AID 2282990). The note with it: HepG2, Attagene cis-reporter transcription factor activity; actives raise or lower the signal. Summed up: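 Transiently transfected HepG2 cells bearing cis-promoter reporter units for endogenous transcription factors; 24 h exposure. Reporter mRNA measured by RT-PCR, 6-FAM primer extension, HpaI cut and capillary electrophoresis; bidirectional fit relative to DMSO.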

Test [20] is described as follows: ATG_Oct_MLP_CIS: Attagene CIS-FACTORIAL HepG2 Assay for human Octamer-Binding Transcription Factor (Oct) (AID 2282993). Conditions: HepG2 Attagene cis-factorial Oct reporter, mRNA; actives raise or lower the signal. Summed up:
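Using HepG2 cells bearing transfected cis-reporter constructs, mRNA induction was read after 24 h by fluorescent RT-PCR and capillary electrophoresis, with DMSO defining baseline for gain- or loss-of-signal fits.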

Chain of Transcription factor Sp1 (Homo sapiens) (P08047 whole entry, looked up, the tested form may be a part): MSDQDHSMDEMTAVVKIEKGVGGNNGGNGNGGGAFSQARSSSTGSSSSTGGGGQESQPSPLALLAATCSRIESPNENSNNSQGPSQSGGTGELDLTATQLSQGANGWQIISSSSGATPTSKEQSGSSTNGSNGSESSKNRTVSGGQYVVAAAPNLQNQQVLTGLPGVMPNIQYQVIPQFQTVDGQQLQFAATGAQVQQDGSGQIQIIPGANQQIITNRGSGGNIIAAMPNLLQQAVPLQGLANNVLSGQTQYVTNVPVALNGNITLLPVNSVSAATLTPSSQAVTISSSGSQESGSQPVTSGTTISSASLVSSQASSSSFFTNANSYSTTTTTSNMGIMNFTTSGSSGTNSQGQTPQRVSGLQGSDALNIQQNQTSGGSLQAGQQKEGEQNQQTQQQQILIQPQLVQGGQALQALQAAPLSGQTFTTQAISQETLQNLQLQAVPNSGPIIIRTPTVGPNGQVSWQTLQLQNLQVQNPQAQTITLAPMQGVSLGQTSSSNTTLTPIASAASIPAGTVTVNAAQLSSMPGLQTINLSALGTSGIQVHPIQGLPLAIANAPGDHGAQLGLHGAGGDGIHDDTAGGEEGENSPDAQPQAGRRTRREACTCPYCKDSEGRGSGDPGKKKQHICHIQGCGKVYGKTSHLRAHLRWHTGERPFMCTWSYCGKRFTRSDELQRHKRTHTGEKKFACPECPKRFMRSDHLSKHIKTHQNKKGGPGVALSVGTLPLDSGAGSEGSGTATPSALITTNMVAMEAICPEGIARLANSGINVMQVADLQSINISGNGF
Chain of CCAAT/enhancer-binding protein beta (Homo sapiens) (P17676 whole entry, looked up): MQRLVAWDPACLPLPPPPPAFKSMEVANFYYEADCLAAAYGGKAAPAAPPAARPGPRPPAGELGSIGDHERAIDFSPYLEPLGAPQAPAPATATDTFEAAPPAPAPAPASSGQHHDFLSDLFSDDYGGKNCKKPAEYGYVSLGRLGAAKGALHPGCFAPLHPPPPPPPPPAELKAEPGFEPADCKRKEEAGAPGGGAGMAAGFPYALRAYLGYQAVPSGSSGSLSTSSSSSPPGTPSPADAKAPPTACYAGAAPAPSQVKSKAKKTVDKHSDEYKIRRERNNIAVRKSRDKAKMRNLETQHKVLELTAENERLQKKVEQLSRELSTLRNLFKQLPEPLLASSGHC
Chain of Myc proto-oncogene protein (Homo sapiens) (P01106 whole entry, looked up): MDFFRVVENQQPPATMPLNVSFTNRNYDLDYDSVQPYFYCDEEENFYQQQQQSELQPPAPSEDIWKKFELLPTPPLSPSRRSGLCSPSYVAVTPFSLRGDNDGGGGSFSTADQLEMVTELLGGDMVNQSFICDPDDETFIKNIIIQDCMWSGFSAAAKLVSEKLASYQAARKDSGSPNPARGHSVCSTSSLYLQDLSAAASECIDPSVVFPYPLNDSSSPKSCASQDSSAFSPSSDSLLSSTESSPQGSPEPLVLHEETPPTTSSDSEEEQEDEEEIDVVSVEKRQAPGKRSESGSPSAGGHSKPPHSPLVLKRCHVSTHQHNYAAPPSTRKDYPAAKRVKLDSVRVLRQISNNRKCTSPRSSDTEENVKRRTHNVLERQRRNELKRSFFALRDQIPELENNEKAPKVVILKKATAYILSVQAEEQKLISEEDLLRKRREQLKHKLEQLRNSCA
Chain of Signal transducer and activator of transcription 3 (Homo sapiens) (P40763 whole entry, looked up, the tested form may be a part): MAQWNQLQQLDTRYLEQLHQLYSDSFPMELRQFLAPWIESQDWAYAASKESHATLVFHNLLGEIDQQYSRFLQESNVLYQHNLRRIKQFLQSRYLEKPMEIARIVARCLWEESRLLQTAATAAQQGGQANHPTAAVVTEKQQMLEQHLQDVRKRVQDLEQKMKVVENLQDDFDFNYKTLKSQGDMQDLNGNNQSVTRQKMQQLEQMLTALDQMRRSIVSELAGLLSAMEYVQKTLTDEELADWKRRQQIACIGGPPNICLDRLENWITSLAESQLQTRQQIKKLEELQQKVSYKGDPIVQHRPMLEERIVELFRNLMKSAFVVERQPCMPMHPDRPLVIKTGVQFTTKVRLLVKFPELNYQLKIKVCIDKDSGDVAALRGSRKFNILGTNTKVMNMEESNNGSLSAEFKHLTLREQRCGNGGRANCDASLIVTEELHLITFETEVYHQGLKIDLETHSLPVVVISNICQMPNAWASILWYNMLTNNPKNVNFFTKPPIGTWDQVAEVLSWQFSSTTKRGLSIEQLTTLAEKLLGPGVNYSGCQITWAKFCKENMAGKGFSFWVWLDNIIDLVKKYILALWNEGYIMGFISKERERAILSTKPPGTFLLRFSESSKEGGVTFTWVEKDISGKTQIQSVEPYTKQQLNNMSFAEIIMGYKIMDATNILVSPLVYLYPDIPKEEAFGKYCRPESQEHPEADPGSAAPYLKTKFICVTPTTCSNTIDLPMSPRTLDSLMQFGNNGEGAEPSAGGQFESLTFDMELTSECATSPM
Chain of Transcriptional activator Myb (Homo sapiens) (P10242 whole entry, looked up): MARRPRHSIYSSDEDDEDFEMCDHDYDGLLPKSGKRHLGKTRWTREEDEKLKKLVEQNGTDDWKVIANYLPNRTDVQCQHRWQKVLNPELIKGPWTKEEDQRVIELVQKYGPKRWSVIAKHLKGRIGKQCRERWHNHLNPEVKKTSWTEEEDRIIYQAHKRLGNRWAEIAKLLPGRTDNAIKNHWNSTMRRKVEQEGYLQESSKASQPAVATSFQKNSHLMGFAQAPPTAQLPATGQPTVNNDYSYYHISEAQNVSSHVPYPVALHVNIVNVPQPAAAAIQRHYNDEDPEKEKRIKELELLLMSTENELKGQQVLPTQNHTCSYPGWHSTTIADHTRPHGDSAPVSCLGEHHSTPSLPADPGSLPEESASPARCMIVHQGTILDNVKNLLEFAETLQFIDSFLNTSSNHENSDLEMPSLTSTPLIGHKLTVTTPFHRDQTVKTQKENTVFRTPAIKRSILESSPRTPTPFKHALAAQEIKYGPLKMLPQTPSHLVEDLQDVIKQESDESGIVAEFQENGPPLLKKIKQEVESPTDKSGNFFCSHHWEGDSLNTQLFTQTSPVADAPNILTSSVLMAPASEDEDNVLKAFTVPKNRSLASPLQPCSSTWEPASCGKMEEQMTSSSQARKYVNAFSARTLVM
Chain of Transcription factor E2F1 (Homo sapiens) (Q01094 whole entry, looked up): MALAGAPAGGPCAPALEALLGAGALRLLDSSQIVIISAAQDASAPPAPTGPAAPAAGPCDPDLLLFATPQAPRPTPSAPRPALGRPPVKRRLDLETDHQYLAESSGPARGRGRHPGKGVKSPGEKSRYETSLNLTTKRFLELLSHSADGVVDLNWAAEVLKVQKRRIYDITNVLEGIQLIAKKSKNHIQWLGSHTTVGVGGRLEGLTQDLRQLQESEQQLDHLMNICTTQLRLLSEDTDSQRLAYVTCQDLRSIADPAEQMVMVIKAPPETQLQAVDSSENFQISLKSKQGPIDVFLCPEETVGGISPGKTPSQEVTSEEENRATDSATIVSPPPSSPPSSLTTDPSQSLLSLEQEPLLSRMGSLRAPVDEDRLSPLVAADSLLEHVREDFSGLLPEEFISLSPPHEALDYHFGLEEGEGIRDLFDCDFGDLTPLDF
Chain of X-box-binding protein 1 (Homo sapiens) (P17861 whole entry, looked up): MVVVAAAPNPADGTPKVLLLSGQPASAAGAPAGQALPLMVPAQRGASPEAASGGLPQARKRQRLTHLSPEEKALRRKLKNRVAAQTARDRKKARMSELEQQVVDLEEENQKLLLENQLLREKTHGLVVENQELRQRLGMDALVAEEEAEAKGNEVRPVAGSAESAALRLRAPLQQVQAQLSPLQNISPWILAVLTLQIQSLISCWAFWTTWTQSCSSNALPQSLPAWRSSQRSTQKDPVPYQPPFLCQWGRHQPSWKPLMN

Take `O=C=Nc1ccccc1`: the result in test [1], in test [2], in test [3], in [4], in test [5] and in test [6] was inactive. The molecule was called inactive in test [7], in test [8], in test [9], in test [11], in test [12] and in test [13]. Also, the outcome in test [14], in [15], in test [16], in test [17], in test [18] and in test [19] was inactive. In addition, the molecule was called inactive in test [20]. Besides, the AC50 (in general, the midpoint of the concentration-response curve, whichever way the signal moves) in test [10] was 11.7 µM (active).

`N#CCCCCC#N`: the outcome in test [1], in test [2], in test [3], in [4], in test [5] and in test [6] was inactive. In addition, the call in test [7], in test [8], in [9], in [10], in test [11] and in test [12] was inactive. In addition, the outcome in test [13], in test [14], in [15], in [16], in [17] and in test [18] was inactive. Besides, the outcome in [19] and in test [20] was inactive.

With `C#CC1(O)CCCCC1`, the result in test [1], in [2], in test [3], in [4], in test [5] and in [6] was inactive. In addition, the molecule was called inactive in [7], in test [8], in [9], in test [10], in [11] and in test [12]. Also, the outcome in test [13], in test [14], in test [15], in [16], in test [17] and in test [18] was inactive. Moreover, the molecule was called inactive in test [19] and in [20].

Regarding `CC(=O)C=Cc1ccccc1`, the AC50 in test [1] was 100 µM (active); in test [3], 143 µM (active); in [8], 81.1 µM (active); in [10] it was 26 µM (active); in test [11], 164 µM (active); in test [18], 128 µM (active). Besides, the AC50 in test [20] was 100 µM (active). In addition, the molecule was called inactive in [2], in test [4], in test [5], in test [6], in test [7] and in [9]. The outcome in [12], in test [13], in [14], in [15], in [16] and in [17] was inactive. The call in test [19] was inactive.
